Screens deposited in PubChem BioAssay by Broad Institute.
mut p53 SMM: binders of human mutant p53, primary screen, biochemical, small molecule microarray, anti-GST fluorescence. AID 624136, 2012. mutant tumor protein p53 (GST-tagged), Homo sapiens. calls only. 17,000 compounds, 0.4% hits. small molecule microarray binding;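 active = compounds whose four printed spots each glow above background more than chance allows, each with a p-value under 7%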
STAT3 SMM: STAT3 binders, primary screen, biochemical, small molecule microarray, single point, set 2. Signal transducer and activator of transcription 3 (Homo sapiens), P40763. calls only. AID 624138, 2012. His-STAT3 binding, anti-His fluorescence. 17,000 compounds, 0.2% hits;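 active = compounds whose four printed spots each show fluorescence over background unusually high for their array block, chance value under 7%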
c-Myc SMM: binders of human c-Myc, primary screen, biochemical, small molecule microarray, anti-His fluorescence; Myc proto-oncogene protein (Homo sapiens), P01106; His-c-Myc binding; calls only; 17,000 compounds, 1.5% hits; AID 624141, 2012;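 active = spot fluorescence over background with P-value below 7% in all four replicate spots, showing protein binding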;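 also: score is binary with 100 for all four spots passing and 0 otherwise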
Target sequence (P01106 whole entry, looked up): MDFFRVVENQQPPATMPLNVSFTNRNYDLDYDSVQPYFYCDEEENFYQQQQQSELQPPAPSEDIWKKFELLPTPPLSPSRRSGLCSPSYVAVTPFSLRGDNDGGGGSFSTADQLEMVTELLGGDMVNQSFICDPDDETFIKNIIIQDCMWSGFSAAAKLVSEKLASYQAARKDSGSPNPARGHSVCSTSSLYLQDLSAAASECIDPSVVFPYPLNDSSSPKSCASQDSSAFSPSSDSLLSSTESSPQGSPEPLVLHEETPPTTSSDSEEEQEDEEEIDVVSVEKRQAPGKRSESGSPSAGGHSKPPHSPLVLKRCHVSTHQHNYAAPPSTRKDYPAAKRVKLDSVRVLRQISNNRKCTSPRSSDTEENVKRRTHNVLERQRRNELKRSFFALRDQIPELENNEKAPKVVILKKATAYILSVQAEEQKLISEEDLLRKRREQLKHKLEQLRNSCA
p53 PUMA act: mutant p53 pathway re-activators, primary screen, cell-based, SW480, luciferase, single point, HTS. SW480 PUMA-promoter luciferase, p53 mutant reactivation. activation, % at 9.98 µM. 28,000 compounds, 1.5% hits; in the data active = activation above about 52%
NFkB binder: binders of NF-kB p50 subunit, primary screen, biochemical, small molecule microarray, anti-His fluorescence | 17,000 compounds, 1.3% hits | AID 624139, 2012 | anti-His fluorescence binding | calls only;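 active = spot fluorescence over background significantly raised, with a chance value under 7% in all four replicate spots of the compound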;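 also: probe protein is his-tagged human p50 processed subunit at 1 µg/ml; raw spot fluorescence signals with no normalization applied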
* hit, by the source's call; i = inactive; · = no result given; + = active, no number. Hits are enriched below; roughly 2.6% of the tested compounds scored in any of these assays.

SMILES	mut p53 SMM	STAT3 SMM	c-Myc SMM	p53 PUMA act	NFkB binder
O=C(c1ccccc1Cl)n1nc(-c2ccccc2)nc1NCc1ccco1	·	·	·	26	·
C[C@@H]1CN([C@H](C)CO)C(=O)c2cc(NC(=O)CCCN(C)C)ccc2O[C@@H](C)CCCCO[C@H]1CN(C)S(=O)(=O)c1ccccc1	i	i	i	3	i
O=C1c2cccc3cccc(c23)C(=O)N1CCCSc1ncn[nH]1	i	i	+	45	i
CCOC(=O)c1c(NC(=O)C(C)Oc2ccccc2)sc(C)c1C (configuration not stated)	i	i	i	2	i
Cc1ccc(S(=O)(=O)N[C@H](C(=O)NCCn2cc(CN3C(=O)COC[C@H]3c3ccccc3)nn2)C(C)C)cc1	+	i	i	·	i
CCn1nccc1C(=O)Nc1nc2ccccc2n1CCN1CCCCC1	i	i	+	-2	i
COc1ccc(OCC(=O)Nc2ccc3oc(-c4cccc(Br)c4)nc3c2)cc1	·	·	·	43	·
C[C@@H]1CN([C@H](C)CO)C(=O)c2cc(NC(=O)Nc3ccc4c(c3)OCO4)ccc2O[C@@H](C)CCCCO[C@@H]1CN(C)C(=O)c1ccccc1	i	i	i	1	i
CC1(C)CC[C@]2(C(=O)O)CC[C@]3(C)C(=CCC4[C@@]5(C)CC[C@H](O[C@@H]6O[C@H](C(=O)O)[C@@H](O[C@@H]7O[C@H](CO)[C@@H](O)[C@H](O)[C@H]7O)[C@H](O)[C@H]6O[C@@H]6O[C@H](CO)[C@@H](O)[C@H](O)[C@H]6O)C(C)(C)C5CC[C@]43C)C2C1 (some centres not stated)	i	+	+	6	+
O=C1c2ccccc2C(=O)N1OS(=O)(=O)c1cccc2cccnc12	i	i	i	-7	i
O=C(COc1ccc(Cl)cc1Br)NCc1ccccn1	·	·	·	76*	·
Cc1ccc(-c2nnc(SCC(=O)c3cccc([N+](=O)[O-])c3)n2C)cc1	+	i	i	1	i
O=C(Nc1ccc(Cl)c(Cl)c1)C(Cc1ccccc1)N1C(=O)c2ccccc2C1=O (configuration not stated)	i	i	i	10	i
CCC(=O)Nc1cccc(NC(=O)COc2ccc3ccccc3c2)c1	·	·	·	94*	·
O=C(COc1ccc2oc3c(c2c1)CCCC3)NCCN1CCOCC1	i	i	i	-8	i
COc1ccc2oc(-c3cccc(NC(=O)COc4ccc(Cl)cc4)c3)nc2c1	·	·	·	91*	·
Cc1nn(Cc2ccc(Br)cc2)c(C)c1NC(=O)Cn1nc(C(F)(F)F)c2c1CCCCC2	·	·	·	4	·
Cc1ccc([N+](=O)[O-])cc1NC(=O)C1CCCN(S(=O)(=O)c2ccc(F)cc2)C1 (configuration not stated)	·	·	·	-15	·
CN(c1ccc(OCC(=O)O)cc1)S(=O)(=O)c1ccc(F)cc1	i	i	i	-1	+
COc1cc2[nH]c(=S)n(CCc3cnc[nH]3)c(=O)c2cc1OC	·	·	·	-11	·
C[C@H]1CN([C@@H](C)CO)C(=O)c2cccc(NC(=O)NC3CCCCC3)c2O[C@@H]1CN(C)C(=O)Nc1ccc(C(F)(F)F)cc1	i	i	+	-4	+
O=C1/C(=C/c2ccc(N3CCOCC3)cc2)CCC1C1CCCC1 (configuration not stated)	·	·	·	65*	·
c1ccc(OCc2nc3ccccc3n2Cc2ccccn2)cc1	i	i	i	59*	i
COc1ccc(CN(C)C[C@H]2OCCCC[C@@H](C)Oc3ccc(NC(=O)Nc4c(C)noc4C)cc3C(=O)N([C@@H](C)CO)C[C@@H]2C)cc1	i	i	i	2	i
O=C(CSc1nnc(-c2ccccc2)o1)Nc1cccc(Br)c1	·	·	·	102*	·
SMILES	mut p53 SMM	STAT3 SMM	c-Myc SMM	p53 PUMA act	NFkB binder
COc1ccc(C#Cc2ccc3c(c2)[C@]2(C(=O)N3)[C@H](c3ccc(OCCO)cc3)N3[C@H](c4ccccc4)[C@H](c4ccccc4)OC(=O)[C@H]3[C@@H]2C(=O)Nc2nc3ccccc3s2)cc1	i	i	i	·	+
c1ccc(OCCCc2nc(-c3ccccn3)no2)cc1	i	i	i	69*	i
COc1cc2c(cc1NC(=O)CSc1nnnn1C)oc1ccccc12	·	·	·	147*	·
Cc1cc(=O)oc2cc(NC(=S)NCc3cccnc3)ccc12	·	·	·	75*	·
COc1ccccc1-n1nnnc1SCC(=O)Nc1ccccc1C	·	·	·	5	·
COc1ccc(C#Cc2ccc3c(c2)[C@]2(C(=O)N3)[C@H](C(=O)Nc3nc4ccccc4s3)[C@H]3C(=O)O[C@H](c4ccccc4)[C@H](c4ccccc4)N3[C@@H]2c2ccc(OCCO)cc2)cc1	i	i	i	·	i
C[C@H](CO)N1C[C@H](C)[C@@H](CN(C)CC2CCCCC2)Oc2ccc(NS(=O)(=O)c3ccc(Cl)cc3)cc2CC1=O	i	i	i	-2	i
C[C@H](CO)N1C[C@H](C)[C@@H](CN(C)C(=O)C2CCCCC2)OCCCC[C@H](C)Oc2ccc(NS(=O)(=O)c3cccs3)cc2C1=O	i	i	i	-9	i
Cc1nn(C(=O)Cn2nc([N+](=O)[O-])cc2C)c(C)c1Cl	i	i	+	14	i
O=C(c1cccs1)n1nc(-c2ccccc2)nc1NCc1ccco1	·	·	·	86*	·
O=C1c2ccccc2C(=O)N1CCCc1nc(-c2ccccn2)no1	·	·	·	11	·
O=C(CS(=O)(=O)c1ccc2ccccc2c1)c1cc2ccccc2oc1=O	i	i	+	-7	i
Cc1ccccc1OCC(=O)Nc1ccccc1C(=O)N1C(C)CCCC1C (configuration not stated)	·	·	·	-5	·
C[C@H](CO)N1C[C@H](C)[C@@H](CN(C)C(=O)CCC(F)(F)F)OCCCC[C@H](C)Oc2ccc(NS(C)(=O)=O)cc2C1=O	i	i	+	8	+
COC(=O)c1ccc(C)c(NC(=O)CN(c2cc(Cl)c(Cl)cc2Cl)S(C)(=O)=O)c1	·	·	·	0	·
COc1cc2c(cc1NC(=O)CSc1nnc(N)s1)oc1ccccc12	i	i	i	117*	i
Cc1cc(I)cnc1NC(=S)NC(=O)c1ccco1	i	i	i	76*	i
C[C@@H]1CCCCO[C@H](CN(C)CC2CCCCC2)[C@H](C)CN([C@@H](C)CO)C(=O)c2cc(NC(=O)NC3CCCCC3)ccc2O1	i	i	i	·	+
C=CCNC(=O)[C@@H]1[C@H]2C(=O)O[C@H](c3ccccc3)[C@H](c3ccccc3)N2[C@H](c2ccccc2OCCO)[C@@]12C(=O)Nc1ccc(C#Cc3ccc(OC)cc3)cc12	i	i	i	·	+
